Source: PubChem BioAssay (NCATS)
Inconclusive results are not listed. A number with no mark means an inactive call. Active and inactive are the calls of the source. Calls follow the shape of the dose curve; as a rule, active = well fitted cell-killing curve with a large enough effect; inconclusive = small, poorly fitted or top-dose-only effect; inactive = no such curve, though single readings can be large or run the other way.

Assay: qHTS of pediatric cancer cell lines to identify multiple opportunities for drug repurposing: Primary screen for SK-N-SH cells (AID 1347098); also: nearly all actives have a fitted effect of over 65% in size
Conditions: SK-N-SH viability, CellTiter-Glo luminescence, 48 h; series mostly up to 57 µM; activity change, negative = cytotoxic: at the top concentration
Source text: Drug repurposing or repositioning has been offered as a strategy for drug development in oncology programs. This approach has special potential for childhood cancers and other rare or orphan diseases, where the expected return on new drug development has been a disincentive to pharmaceuticals.
In this project we exploit the poly-pharmacology of drugs to discover new indications via phenotypic screening of a panel of 19 well-characterized cell lines derived from solid tumors seen in children and adolescents. The goal is to identify approved drugs with previously unrecognized anticancer properties that has the potential to reveal new mechanisms and biological processes involved in carcinogenesis or drug resistance. We employed a titration-based paradigm (quantitative high-throughput screening or qHTS), where all compounds were tested at multiple concentrations for their effect on cell viability. Concentration-response curves (CRCs) were derived directly from the primary screen, and both potency and efficacy values were used to identify compounds with robust bioactivity profiles. We screened the NIH Chemical Genomics Center (NCGC) Pharmaceutical Collection (NPC) and Mechanism Interrogation Plate (MIPE) small molecule collections of approved and investigational compounds against these cell lines; and measured metabolically active cells after 48 hours of compound treatment as a proxy for cell viability.
Assay Submitter: Nathalia J. Martinez, National Center for Advancing Translational Sciences, National Institutes of Health, Rockville, MD, USA; email: natalia.martinez@nih.gov
[1] Shen, M et al. Quantitative high-throughput phenotypic screening of pediatric cancer cell lines identifies multiple opportunities for drug repurposing. Oncotarget 2017 Dec 19;9(4):4758-4772. PMID 29435139.
The cells were obtained from University of North Carolina (UNC), Pediatric Preclinical Testing Program (PPT), and Coriell Institute (CI).
qHTS cell viability assay:
Cells were assayed in growth media at a density of 500-1,000 cells/well. Five microliters of cells were dispensed into 1,536-well, white, solid-bottom, TC-treated plates (Greiner Bio One) using a multidrop dispenser and incubated at 37 degrees C, 5% CO2, under a humidified atmosphere for 5 hours. Twenty-three nanoliters of compounds and controls (neutral control DMSO or positive control bortezomib at final concentration of 2.3 µM) were subsequently transferred by Kalypsys pintool. For primary screens, the MIPE collection was tested at 11-point dilutions (final concentrations range from 0.78 nM to 46 µM) and the NPC collection at 8-point dilutions (final concentrations range from 0.59 nM to 46 µM). Compounds tested in follow-up screens were assayed at 11-point dilutions. Cells were incubated for 48 hours, followed by addition of 3 µL of CellTiter-Glo (Promega). After a 15 min incubation at room temperature, samples were analyzed for luminescence intensity using a ViewLux High-throughput CCD imager equipped with clear filters.
% is scaled to controls: 0 for no effect and ±100 for the full control effect; potency is read from the fitted curve at half-maximal effect.

Row | SMILES | activity change, negative = cytotoxic [%] | Potency
1 | CCN(CC)CCOC(=O)c1ccc(N)cc1 | 13.4 | 
2 | CC(C)C(=O)Oc1ccc(CO)cc1[C@H](CCN(C(C)C)C(C)C)c1ccccc1 | 6.86 | 
3 | Clc1ccc(C(c2ccc(Cl)cc2)n2cc[n+](CC(OCc3ccc(Cl)cc3Cl)c3ccc(Cl)cc3Cl)c2)cc1 (stereo not given) |  | 24.1 µM (active)
4 | O=C(O)CCc1nc(-c2ccccc2)c(-c2ccccc2)o1 | -4 | 
5 | c1ccc2c(Cc3c[nH]c4ccccc34)c[nH]c2c1 |  | 9.61 µM (active)
6 | CC(C)C(=O)Nc1ncc(-c2cc(C(F)F)nn2-c2c(Cl)cccc2Cl)s1 |  | 24.1 µM (active)
7 | O=C(O)CCC1CCC(c2cc(F)ccc2F)(S(=O)(=O)c2ccc(Cl)cc2)CC1 (stereo not given) | -14 | 
8 | CC1(C)CCC[C@@]2(C)[C@@H]1CC[C@@]1(C)OC(=O)C[C@H]21 | 7.29 | 
9 | O=C(Nc1ccccc1-c1cn2c(CN3CCNCC3)csc2n1)c1cnc2ccccc2n1 | -11.9 | 
10 | CO[C@H]1C[C@@H]2CC[C@@H](C)[C@@](O)(O2)C(=O)C(=O)N2CCCC[C@@H]2C(=O)O[C@H]([C@H](C)C[C@@H]2CC[C@H](OP(C)(C)=O)[C@H](OC)C2)CC(=O)[C@H](C)C=C(C)[C@@H](O)[C@@H](OC)C(=O)[C@H](C)C[C@H](C)C=CC=CC=C1C | -1.14 | 
11 | CC1CCC(C(=O)N(c2cc(C#CC(C)(C)C)sc2C(=O)O)C2CCC(O)CC2)CC1 (stereo not given) | 4.08 | 
12 | Nc1ncnc2c1ncn2[C@@H]1O[C@@H](CO)[C@H](O)[C@H]1O | 10.9 | 
13 | CO[C@H]1C=CC=C(C)C(=O)NC2=CC(=O)C(NCCN(C)C)=C(C[C@@H](C)C[C@H](OC)[C@@H](O)[C@@H](C)C=C(C)[C@@H]1OC(N)=O)C2=O |  | 0.271 µM (active)
14 | O=C(Nc1cc(Cl)cc2c1[nH]c1cnccc12)c1cccnc1 |  | 24.1 µM (active)
15 | O=C1c2ccccc2-[n+]2ccc3c([nH]c4ccccc43)c21 |  | 1.52 µM (active)
16 | O=C(O)c1c(Cl)c(Cl)c(Cl)c(Cl)c1-c1c2cc(I)c(=O)c(I)c-2oc2c(I)c(O)c(I)cc12 |  | 24.1 µM (active)
17 | C=C1C(=O)OC2C=C(C)CCC=C(C)CCC12 (stereo not given) | 3.56 | 
18 | COCCCCC(=NOCCN)c1ccc(C(F)(F)F)cc1 |  | 24.1 µM (active)
19 | CCOc1ccc(Nc2nc(-c3c(C)nc4ccccn34)cs2)cc1 | -20.6 | 
20 | Cc1nnc(C(C)C)n1C1C[C@H]2CC[C@@H](C1)N2CC[C@H](NC(=O)C1CCC(F)(F)CC1)c1ccccc1 (stereo not given in full) | 11.6 | 

Row | SMILES | activity change, negative = cytotoxic [%] | Potency
21 | COc1ccccc1N1CCN(CCCNc2cc(=O)n(C)c(=O)n2C)CC1 | 9.87 | 
22 | CCC(=O)O[C@]1(C(=O)CO)CC[C@H]2[C@@H]3CCC4=CC(=O)CC[C@]4(C)[C@@H]3CC[C@@]21C | 5.28 | 
23 | O=C(CCc1ccc(O)cc1)c1c(O)cc(O)cc1O[C@@H]1O[C@H](CO)[C@H](O)[C@H](O)[C@H]1O | -2.17 | 
24 | CCOC(=O)C1=C(N)Oc2ccc(Br)cc2C1C(C#N)C(=O)OCC (stereo not given) |  | 24.1 µM (active)
25 | O=c1cc(-c2ccccc2)oc2cc(O)c(O)c(O)c12 | -0.674 | 
26 | COc1ccc(-c2coc3cc(O)cc(O)c3c2=O)cc1 |  | 24.1 µM (active)
27 | O=C(O)[C@H]1O[C@H](Oc2cc3oc(-c4ccccc4)cc(=O)c3c(O)c2O)[C@H](O)[C@@H](O)[C@H]1O | 3.47 | 
28 | O=C1NC(=O)C(=Cc2ccc3c(c2)OC(F)(F)O3)S1 |  | 12.1 µM (active)
29 | NC1CCC(Nc2nc(Nc3ccc(C(=O)N4CCCCC4)cc3)c3ncn(-c4cccc(F)c4)c3n2)CC1 (stereo not given) | 15.9 | 
30 | O=C(NCCN1CCOCC1)c1ccc(Cl)cc1 | 4.3 | 
31 | CO[C@H]1C[C@@H]2CC[C@@H](C)[C@@](O)(O2)C(=O)C(=O)N2CCCC[C@@H]2C(=O)O[C@H]([C@H](C)C[C@@H]2CC[C@H](OC(=O)C(C)(CO)CO)[C@H](OC)C2)CC(=O)[C@H](C)C=C(C)[C@@H](O)[C@@H](OC)C(=O)[C@H](C)C[C@H](C)C=CC=CC=C1C | -5.07 | 
32 | CC(=Cc1ccccc1)C=C1SC(=S)N(CC(=O)O)C1=O |  | 21.5 µM (active)
33 | Cc1c[nH]c(C=C2C(=O)Nc3ccccc32)c1CCC(=O)O |  | 24.1 µM (active)
34 | COC(=O)[C@@H]1[C@H]2C[C@H]3c4[nH]c5ccccc5c4CCN3C[C@@H]2CC[C@@H]1O | -12.7 | 
35 | CN(C)c1cc(NC(=O)CNC(C)(C)C)c(O)c2c1C[C@@H]1C[C@H]3[C@H](N(C)C)C(=O)C(C(N)=O)=C(O)[C@@]3(O)C(=O)C1=C2O | 11.4 | 
36 | NC(=O)[C@@H](CCC(F)(F)F)N(Cc1ccc(-c2ncon2)cc1F)S(=O)(=O)c1ccc(Cl)cc1 | 5.18 | 
37 | COc1ncc(-c2ccc3nccc(-c4ccnnc4)c3c2)cc1NS(=O)(=O)c1ccc(F)cc1F |  | 1.52 µM (active)
38 | COC[C@@H](c1ccc(C(F)(F)F)cc1)N1CCN(C2(C)CCN(C(=O)c3c(C)ncnc3C)CC2)C[C@H]1C |  | 5.41 µM (active)
39 | CC(C)n1nc(-c2ccc3oc(N)nc3c2)c2c(N)ncnc21 |  | 21.5 µM (active)
40 | CCS(=O)(=O)N1CC(CC#N)(n2cc(-c3ncnc4[nH]ccc34)cn2)C1 |  | 13.6 µM (active)
